A number with no mark means an inactive call. For some of these results: Measured potencies and affinities stand elsewhere. Calls of active or inactive are those of the source. Unless noted, no rule for the calls is given here.

A word on the inhibition: it is the relative decrease from the control value, in per cent.

Experiment [1] in a line: antimalarial activity against Dd2 strain (AID 2302;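 active = growth inhibition above 50% at the single 2 µM test dose, taken to imply half-maximal potency below 2 µM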;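 also: 0% = DMSO untreated growth and 100% = chloroquine plus artemisinin killed control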). To be noted: P. falciparum Dd2 in RBCs, LDH growth readout, 72 h; at 2 µM; stronger effect = higher value.
The nature of experiment [2]: HepG2 cytotoxicity, primary screen, cytotoxicity control for P. falciparum antimalarial project, cell-based, ATP luminescence (AID 2303;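 active = inhibition above 50%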;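 also: 0% = DMSO wells and 100% = digitonin-killed cells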). To be noted: HepG2 viability, 24-48 h, at 10 µM, stronger effect = higher value.
For experiment [3], the target named is L-lactate dehydrogenase (Plasmodium falciparum (isolate CDC / Honduras)) (UniProt Q27743). As to the kind of experiment: PfLDH activity inhibition – cell lysate, 3D7 strain, counter-screen for P. falciparum growth inhibition project (AID 2304).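 Also: 0% = vehicle and 100% = reference inhibitor.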 As to conditions: P. falciparum 3D7 crude extract, LDH APAD/NBT absorbance; at 2 µM; stronger effect = higher value. (The purpose of a counterscreen is to sort out artefacts and off-target activity.)

Experiment [4] can be described thus: inhibition of 3D7 malaria parasite growth – strain 3D7 (AID 2306).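 Also: 0% = DMSO wells and 100% = chloroquine plus artemisinin control wells.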 To be noted: P. falciparum 3D7 erythrocytic growth, LDH absorbance, 72 h; at 2 µM; stronger effect = higher value.
Experiment [5] deals with Calcium-dependent protein kinase 1 (Plasmodium falciparum (isolate 3D7)) (UniProt P62344). Kind of experiment: PfCDPK1 kinase inhibitors, biochemical, TCAMS library (AID 1159585; cut-off not given, nearly all actives have IC50 up to about 0.98 µM;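 also: inhibitors leave more ATP so luminescence rises with inhibition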). As to conditions: recombinant PfCDPK1, Kinase-Glo ATP depletion luminescence. A general note: In Kinase-Glo more light means more ATP remaining.
Experiment [6] concerns the target Plasmodium falciparum protein kinase 6 (PK6, PF3D7_1337100) (UniProt Q8IDW1). As to the kind of experiment: PfPK6 kinase inhibitors, biochemical, TCAMS library (AID 1159586). To be noted: recombinant PfPK6, Kinase-Glo ATP depletion luminescence.
For experiment [7], the target named is Protein kinase 7 (PK7), Plasmodium falciparum 3D7 (PF3D7_0213400) (UniProt Q7YTF7). As to the kind of experiment: inhibition of Plasmodium PK7 catalytic activity – biochemical, TCAMS antimalarial set, Kinase-Glo luminescence (AID 1159587). To be noted: recombinant PfPK7, Kinase-Glo ATP depletion luminescence.
Experiment [8] concerns the target Calcium-dependent protein kinase 4 (Plasmodium falciparum (isolate 3D7)) (UniProt Q8IBS5). As to the kind of experiment: PfCDPK4 kinase inhibitors, biochemical, TCAMS library (AID 1159588; cut-off not given, nearly all actives have IC50 up to about 0.91 µM). As to conditions: recombinant PfCDPK4, Kinase-Glo ATP depletion luminescence.

Calcium-dependent protein kinase 4 (Plasmodium falciparum (isolate 3D7)), sequence (Q8IBS5 whole entry, looked up): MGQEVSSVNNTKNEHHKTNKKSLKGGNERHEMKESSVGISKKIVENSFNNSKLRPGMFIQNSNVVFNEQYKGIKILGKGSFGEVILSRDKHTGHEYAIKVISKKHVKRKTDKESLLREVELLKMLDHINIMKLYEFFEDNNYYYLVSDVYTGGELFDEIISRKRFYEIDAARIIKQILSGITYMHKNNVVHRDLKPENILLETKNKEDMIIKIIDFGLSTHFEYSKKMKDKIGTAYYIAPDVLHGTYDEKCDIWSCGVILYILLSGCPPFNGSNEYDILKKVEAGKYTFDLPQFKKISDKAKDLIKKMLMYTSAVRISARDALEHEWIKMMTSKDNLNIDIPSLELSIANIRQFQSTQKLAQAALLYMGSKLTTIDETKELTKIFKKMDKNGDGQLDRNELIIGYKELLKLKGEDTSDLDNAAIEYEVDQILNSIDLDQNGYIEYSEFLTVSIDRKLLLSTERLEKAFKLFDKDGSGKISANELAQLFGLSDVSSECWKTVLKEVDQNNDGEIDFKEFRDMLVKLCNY
Protein kinase 7 (PK7), Plasmodium falciparum 3D7 (PF3D7_0213400), sequence (Q7YTF7 1-343): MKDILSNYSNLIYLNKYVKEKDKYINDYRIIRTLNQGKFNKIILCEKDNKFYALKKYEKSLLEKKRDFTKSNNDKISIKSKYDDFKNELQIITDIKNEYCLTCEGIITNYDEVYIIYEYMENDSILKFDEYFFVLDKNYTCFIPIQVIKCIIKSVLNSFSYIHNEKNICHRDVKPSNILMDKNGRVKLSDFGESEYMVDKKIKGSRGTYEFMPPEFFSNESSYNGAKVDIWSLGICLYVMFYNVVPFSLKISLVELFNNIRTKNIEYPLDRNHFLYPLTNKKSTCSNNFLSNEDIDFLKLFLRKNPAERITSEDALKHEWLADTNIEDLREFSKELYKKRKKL
L-lactate dehydrogenase (Plasmodium falciparum (isolate CDC / Honduras)), sequence (Q27743 whole entry, looked up): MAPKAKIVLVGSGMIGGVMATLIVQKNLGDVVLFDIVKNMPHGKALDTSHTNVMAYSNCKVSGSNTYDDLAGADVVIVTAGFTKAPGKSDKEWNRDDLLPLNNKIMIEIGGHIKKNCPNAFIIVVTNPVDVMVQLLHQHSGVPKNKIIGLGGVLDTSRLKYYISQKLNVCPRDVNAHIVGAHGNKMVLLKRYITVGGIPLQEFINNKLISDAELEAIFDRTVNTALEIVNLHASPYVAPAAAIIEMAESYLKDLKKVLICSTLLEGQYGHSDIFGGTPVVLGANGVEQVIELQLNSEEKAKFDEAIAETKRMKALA
Plasmodium falciparum protein kinase 6 (PK6, PF3D7_1337100), sequence (Q8IDW1 1-305): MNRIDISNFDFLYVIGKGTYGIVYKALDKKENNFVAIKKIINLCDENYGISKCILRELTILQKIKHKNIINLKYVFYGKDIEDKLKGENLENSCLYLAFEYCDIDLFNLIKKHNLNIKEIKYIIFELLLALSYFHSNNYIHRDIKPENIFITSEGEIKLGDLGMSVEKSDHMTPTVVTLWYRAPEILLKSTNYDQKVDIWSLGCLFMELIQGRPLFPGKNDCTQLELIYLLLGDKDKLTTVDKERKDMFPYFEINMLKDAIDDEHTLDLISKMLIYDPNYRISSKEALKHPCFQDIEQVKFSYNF
Calcium-dependent protein kinase 1 (Plasmodium falciparum (isolate 3D7)), sequence (P62344 whole entry, looked up): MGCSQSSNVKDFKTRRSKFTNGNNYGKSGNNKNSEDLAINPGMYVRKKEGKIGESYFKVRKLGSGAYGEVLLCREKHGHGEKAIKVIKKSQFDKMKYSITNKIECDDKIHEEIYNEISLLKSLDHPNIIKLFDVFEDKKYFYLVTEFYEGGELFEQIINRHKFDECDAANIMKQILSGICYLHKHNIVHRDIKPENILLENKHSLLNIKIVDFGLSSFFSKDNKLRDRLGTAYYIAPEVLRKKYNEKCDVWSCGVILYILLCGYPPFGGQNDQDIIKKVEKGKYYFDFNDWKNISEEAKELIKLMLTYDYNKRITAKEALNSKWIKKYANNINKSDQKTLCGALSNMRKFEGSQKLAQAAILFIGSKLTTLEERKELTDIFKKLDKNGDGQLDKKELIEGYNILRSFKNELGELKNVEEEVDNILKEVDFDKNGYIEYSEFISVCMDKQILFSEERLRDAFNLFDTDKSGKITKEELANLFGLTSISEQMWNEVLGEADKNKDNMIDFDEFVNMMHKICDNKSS

As to `O=C(/C=C/c1ccc(F)cc1)NC1CCC(CCN2CCCN(c3ccc(C(F)(F)F)cn3)CC2)CC1` (stereo not given), the growth inhibition in experiment [1] was 13%; in experiment [4] it was 97% (active). Besides, the inhibition was 29% in experiment [2] and -1% in experiment [3]. In addition, the outcome in experiment [5], in experiment [6], in experiment [7] and in experiment [8] was inactive.

Regarding `CC(C)c1cc(C(=O)N[C@@H](Cc2ccccc2)[C@H](O)CNC2CCCCC2)cc(N2CCCC2=O)c1`, the growth inhibition in experiment [1] is 98% (active); in experiment [4], 101% (active). The inhibition in experiment [2] was -11%; in experiment [3], 5%. Moreover, the outcome in experiment [5], in experiment [6], in experiment [7] and in experiment [8] was inactive.

For `Cc1cccc2[nH]c(-c3ccc(-c4cccc(NCc5cn6cccnc6n5)c4)cc3)nc12`, the growth inhibition was 63% (active) in experiment [1] and 94% (active) in experiment [4]. Besides, the inhibition is 9% in experiment [2] and -3% in experiment [3]. The result in experiment [5], in experiment [6], in experiment [7] and in experiment [8] was inactive.

`CCO[C@H]1CN[C@H](C#Cc2cc3c(Nc4ccc(OCc5cccc(F)c5)c(Cl)c4)ncnc3s2)C1`: the figures for the growth inhibition in experiment [1] and in experiment [4] were 37% and 100% (active), respectively. Besides, the inhibition in experiment [2] is 8%; in experiment [3], 2%. The outcome in experiment [5], in experiment [6], in experiment [7] and in experiment [8] was inactive.

For `CCC(C)c1ccc(NC(=O)Nc2ccnc3ccccc23)cc1` (stereo not given), the growth inhibition in experiment [1] is 42%; in experiment [4] it was 98% (active). Besides, the inhibition is 27% in experiment [2] and -2% in experiment [3]. The outcome in experiment [5], in experiment [6], in experiment [7] and in experiment [8] was inactive.

With `CCOC(=O)c1c(C)noc1Nc1ccc(OC)cc1`, the growth inhibition in experiment [1] is -6%; in experiment [4], 99% (active). For the same compound, the inhibition is -1% in experiment [2] and -6% in experiment [3]. Moreover, the result in experiment [5], in experiment [6], in experiment [7] and in experiment [8] was inactive.

Regarding `COc1cc(CNCCCCCCNCc2cc(OC)c3ccccc3c2OC)c(OC)c2ccccc12`, the growth inhibition in experiment [1] was 40%; in experiment [4], 102% (active). For the same compound, the inhibition in experiment [2] was 99% (active); in experiment [3], -2%. In addition, the outcome in experiment [5], in experiment [6], in experiment [7] and in experiment [8] was inactive.

Take `CN(CCN(C)C(=O)NCc1ccccc1)C(=O)NCc1ccccc1`: the growth inhibition was 0% in experiment [1] and 101% (active) in experiment [4]. The figures for the inhibition in experiment [2] and in experiment [3] were 2% and 1%, respectively. Moreover, the result in experiment [5], in experiment [6], in experiment [7] and in experiment [8] was inactive.

For the compound `CN1CCN(CCCN(Cc2cccc(-c3ccc(CNC4CCCC4)cc3)c2)C(=O)/C=C/c2ccccc2)CC1`, the growth inhibition was 96% (active) in experiment [1] and 98% (active) in experiment [4]. For the same compound, the values for the inhibition in experiment [2] and in experiment [3] were 62% (active) and -2%, respectively. Besides, the outcome in experiment [5], in experiment [6], in experiment [7] and in experiment [8] was inactive.

As for `CCOC(=O)c1[nH]c(-c2ccc(Cl)cc2)nc1NC(=S)NCCCN1CCOCC1`, the values for the growth inhibition in experiment [1] and in experiment [4] were 33% and 92% (active), respectively. The inhibition in experiment [2] is 22%; in experiment [3] it was -4%. The outcome in experiment [5], in experiment [6], in experiment [7] and in experiment [8] was inactive.

Regarding `CCCN(CCC)CCOc1ccc(C(O)(C#CC(O)(c2ccc(OCCN(CCC)CCC)cc2)c2cccc(Cl)c2)c2cccc(Cl)c2)cc1` (stereo not given), the growth inhibition is 98% (active) in experiment [1] and 101% (active) in experiment [4]. Moreover, the inhibition in experiment [2] was 100% (active); in experiment [3], 6%. For the same compound, the result in experiment [5], in experiment [6], in experiment [7] and in experiment [8] was inactive.

Regarding `COc1ccccc1CN1CCC(CNC(=O)c2cc(-c3ccc(N(C)C)cc3)cs2)C1` (stereo not given), the growth inhibition in experiment [1] is 16%; in experiment [4], 82% (active). The results for the inhibition in experiment [2] and in experiment [3] were 17% and -5%, respectively. Further, the result in experiment [5], in experiment [6], in experiment [7] and in experiment [8] was inactive.

Turning to `Cc1ccc(F)c(CN2CCC(N3CC(c4ccccc4)(c4ccccc4)OC3=O)CC2)c1Cl`, the growth inhibition was 89% (active) in experiment [1] and 95% (active) in experiment [4]. The inhibition is 11% in experiment [2] and -4% in experiment [3]. Moreover, the result in experiment [5], in experiment [6], in experiment [7] and in experiment [8] was inactive.

Turning to `N#Cc1ccc2c(c1)CCN(CCC1CCC(NC(=O)/C=C/c3ccc4[nH]ccc4c3)CC1)CC2` (stereo not given), the growth inhibition in experiment [1] is 27%; in experiment [4], 93% (active). Moreover, the inhibition in experiment [2] and in experiment [3] was 2% in each case. Further, the outcome in experiment [5], in experiment [6], in experiment [7] and in experiment [8] was inactive.

Regarding `O=c1cc(NCCC(CNCc2ccc(Br)o2)NCc2cc(Br)cc(Br)c2)[nH]c2ccccc12` (stereo not given), the growth inhibition in experiment [1] is 90% (active); in experiment [4], 98% (active). The inhibition in experiment [2] is 2%; in experiment [3], 6%. Moreover, the outcome in experiment [5], in experiment [6], in experiment [7] and in experiment [8] was inactive.

As for `O=C(Nc1cccc(C(F)(F)F)c1)NC1CCN(c2ccnc3cc(Cl)ccc23)CC1`, the growth inhibition in experiment [1] was 47%; in experiment [4], 101% (active). Further, the inhibition in experiment [2] was 13%; in experiment [3] it was -2%. Moreover, the outcome in experiment [5], in experiment [6], in experiment [7] and in experiment [8] was inactive.

Consider `O=C(Nc1cccc2ccccc12)N1CCc2cc3nccc(N4CCN5CCC[C@H]5C4)c3cc21`, for which the growth inhibition is 86% (active) in experiment [1] and 99% (active) in experiment [4]. In addition, the inhibition in experiment [2] was 11%; in experiment [3] it was 0%. The outcome in experiment [5], in experiment [6], in experiment [7] and in experiment [8] was inactive.

Turning to `O=C(/C=C/c1ccc(Cl)c(Cl)c1)NCCCCCN1CCCC(CNC(=O)/C=C/c2ccccc2)C1` (stereo not given), the results for the growth inhibition in experiment [1] and in experiment [4] were 6% and 98% (active), respectively. In addition, the inhibition was 37% in experiment [2] and -7% in experiment [3]. The result in experiment [5], in experiment [6], in experiment [7] and in experiment [8] was inactive.

On to `O=C(/C=C/c1ccc(Cl)cc1Cl)N1CCC(CCN2CCC(c3c[nH]c4ccccc34)CC2)CC1`, for which the growth inhibition was 37% in experiment [1] and 98% (active) in experiment [4]. In addition, the inhibition in experiment [2] is 94% (active); in experiment [3], -6%. Moreover, the result in experiment [5], in experiment [6], in experiment [7] and in experiment [8] was inactive.

On to `CCOc1ccccc1C1CCN(CCCCNC(=O)c2ccc(NC(=O)c3ccc(Cl)cc3)cc2)CC1`, for which the growth inhibition in experiment [1] is 27%; in experiment [4], 95% (active). Moreover, the inhibition in experiment [2] was 13%; in experiment [3], 1%. Further, the result in experiment [5], in experiment [6], in experiment [7] and in experiment [8] was inactive.
